NSD2 HMT inh: NSD2 histone methyltransferase inhibitors, primary screen, biochemical, AlphaScreen, single concentration, set 2; Histone-lysine N-methyltransferase NSD2 (Homo sapiens), O96028; NSD2 peptide methylation, 120 min; inhibition, % at 12.5 µM; actives 0.54% (n = 310,000); in the data active = inhibition above about 50%
Target sequence (O96028 whole entry, looked up): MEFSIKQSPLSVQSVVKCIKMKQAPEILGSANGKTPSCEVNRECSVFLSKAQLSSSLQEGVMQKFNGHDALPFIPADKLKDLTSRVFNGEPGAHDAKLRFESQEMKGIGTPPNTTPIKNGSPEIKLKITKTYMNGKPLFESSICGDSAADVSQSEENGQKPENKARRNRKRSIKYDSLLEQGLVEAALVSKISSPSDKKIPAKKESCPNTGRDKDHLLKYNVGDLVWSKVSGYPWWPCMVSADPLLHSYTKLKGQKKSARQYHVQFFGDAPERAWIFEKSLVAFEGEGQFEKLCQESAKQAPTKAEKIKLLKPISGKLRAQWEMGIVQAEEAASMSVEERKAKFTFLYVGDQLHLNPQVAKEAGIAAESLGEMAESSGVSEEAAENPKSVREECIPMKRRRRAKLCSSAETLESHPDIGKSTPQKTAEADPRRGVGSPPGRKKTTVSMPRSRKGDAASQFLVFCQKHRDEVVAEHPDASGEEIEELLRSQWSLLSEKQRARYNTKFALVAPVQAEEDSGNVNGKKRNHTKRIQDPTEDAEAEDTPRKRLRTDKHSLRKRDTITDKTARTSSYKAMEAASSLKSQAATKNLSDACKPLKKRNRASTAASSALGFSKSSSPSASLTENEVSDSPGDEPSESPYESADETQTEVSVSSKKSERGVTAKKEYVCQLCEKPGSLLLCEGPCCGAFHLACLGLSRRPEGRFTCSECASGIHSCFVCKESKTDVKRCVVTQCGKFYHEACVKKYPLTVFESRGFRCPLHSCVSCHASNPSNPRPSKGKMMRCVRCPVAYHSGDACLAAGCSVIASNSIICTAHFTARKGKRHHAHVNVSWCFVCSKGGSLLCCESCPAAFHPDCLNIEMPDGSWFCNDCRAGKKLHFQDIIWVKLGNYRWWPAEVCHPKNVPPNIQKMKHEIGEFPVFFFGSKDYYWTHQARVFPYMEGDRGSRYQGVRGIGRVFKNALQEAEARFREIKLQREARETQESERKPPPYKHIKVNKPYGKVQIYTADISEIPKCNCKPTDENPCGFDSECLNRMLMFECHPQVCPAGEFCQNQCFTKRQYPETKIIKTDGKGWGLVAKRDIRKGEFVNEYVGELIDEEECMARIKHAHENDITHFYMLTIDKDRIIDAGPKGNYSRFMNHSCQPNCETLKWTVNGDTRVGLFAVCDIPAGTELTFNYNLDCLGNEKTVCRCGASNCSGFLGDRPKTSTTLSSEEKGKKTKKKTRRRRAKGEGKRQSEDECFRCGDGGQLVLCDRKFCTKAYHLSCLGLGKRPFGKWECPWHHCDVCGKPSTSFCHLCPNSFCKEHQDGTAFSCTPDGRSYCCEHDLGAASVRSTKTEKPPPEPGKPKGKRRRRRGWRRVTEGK
Wnt bcat act: Wnt/beta-catenin pathway activators, primary screen, cell-based, plate reader, single point; Wnt/beta-catenin reporter cell assay, activator; activation, % at 9.35 µM; actives 1.2% (n = 300,000); AID 743398, 2014; in the data active = activation above about 30%, passing the limit was not always enough;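 note: 0% = neutral control wells and 100% = positive control wells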
TRPM1 prom inh: inhibitors of MITF-dependent TRPM1 promoter reporter, primary screen, cell-based, SK-MEL-5, single point, luciferase | actives 0.83% (n = 330,000) | inhibition, % at 12.5 µM | AID 488899, 2010 | SK-MEL-5 TRPM1 promoter luciferase, 24 h;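 active = mean inhibition across replicates of 60% or more, whatever share of single replicates reaches that level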
MITF act: activators of MITF-driven TRPM1 promoter reporter, primary screen, cell-based, SK-MEL-5, luciferase, single point; activation, % at 12.5 µM; actives 0.75% (n = 300,000); SK-MEL-5 TRPM1-promoter luciferase, 24 h; % of positive control, neutral wells = 0;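 active = mean activation of at least 80% with every replicate also reaching 80%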;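 note: 0% = neutral control wells and 100% = parthenolide positive control wells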
N-glyco inh: increase of ERlucT glycosylation luciferase signal, primary screen, N-linked glycosylation inhibitor project, D54 ERlucT cells, luminescence, set 2; reporter increase, % at 12.5 µM; actives 0.23% (n = 360,000); D54 ERlucT glycosylation luciferase reporter, 24 h; percent of 100 nM tunicamycin response;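 active = mean luciferase reporter signal, scaled so untreated is 0 and the glycosylation-blocking control 100, at or above a set limit in every replicate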;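 note: luciferase carries N-glycosylation sites so blocking glycosylation raises the light; 0% = median of neutral control wells and 100% = median of 100 nM tunicamycin wells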
PfHsp90 set2: growth inhibition of PfHsp90-expressing yeast, primary screen, antimalarial PfHsp90 inhibitor project, S. cerevisiae, BacTiter-Glo luminescence, single point, set 2; BacTiter-Glo ATP, 48 h; yeast lacking PDR1 and PDR3 efflux regulators; inhibition, % at 9.4 µM; actives 0.32% (n = 310,000); AID 504621, 2011;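 active = every replicate shows inhibition above about 80%, whatever the replicate mean, limit read from the data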;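 note: 0% = DMSO neutral controls and 100% = 20 µM radicicol positive controls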
* = called active by the depositor; ? = inconclusive; / = not tested or not shown. Rows were chosen to be rich in hits. Some 2.9% of all compounds tested hit in one or more screens of this group.

SMILES | NSD2 HMT inh | Wnt bcat act | TRPM1 prom inh | MITF act | N-glyco inh | PfHsp90 set2
Cc1ccc(C(=O)/C=C/Nc2cccc([N+](=O)[O-])c2)o1 | / | / | -78 | 85* | -8 | 3
CN1CCN(C(=O)c2cc3sc4ccccc4c3s2)CC1 | 18 | ? | -94 | / | -12 | 2
CCC1(CC)Nc2ccccc2C(=O)N1c1ccc(OC)cc1 | 2 | 53* | -43 | 42 | -6 | -1
CCOc1ccc(N2C(=O)CC(SCCN)C2=O)cc1 (stereo not given) | / | 34* | -6 | / | -4 | 31
CN(CCCC(=O)Nc1ccc(OC(F)F)cc1)S(=O)(=O)c1ccc(F)cc1 | -3 | -4 | 7 | -5 | -2 | -3
CCOc1ccc(NC(=O)c2ccccc2O)cc1 | 0 | / | -85 | 82* | -8 | 31
CC(C)(C)C1CCC(=NNc2nc3ccccc3[nH]2)CC1 (stereo not given) | 6 | 0 | 5 | -5 | 1 | 0
N#C/C(=C\C=C\c1ccccc1[N+](=O)[O-])C(=O)NCc1ccccc1 | 4 | 3 | 69* | -70 | 9 | -8
Cc1ccc(NC(=O)c2ccc(F)cc2F)cc1 | / | 46* | -62 | 60 | -7 | 9
CN1CCCC1CCSc1ncccc1-c1nc2ccccc2[nH]1 (stereo not given) | 15 | / | / | / | / | /
Cc1ccc(C(=O)O/N=C(\N)c2cccc([N+](=O)[O-])c2)cc1 | 3 | -2 | -90 | 94* | -7 | 4
O=C(N1CCOCC1)N1CCN(c2nc(-c3ccccc3)cs2)CC1 | 1 | / | -14 | 16 | 2 | 6
CC(=O)N1N=C(c2ccccc2)OC1c1ccc([N+](=O)[O-])s1 (stereo not given) | 21 | / | 3 | -3 | 24 | 127*
Cn1c(SCC(=O)NCC2CCCO2)ncc(C(=O)Nc2ccc(Cl)cc2)c1=O (stereo not given) | -3 | 13 | 67* | -68 | 2 | 3
CS(=O)(=O)c1nc(-c2ccc(F)cc2)cc(C(F)(F)F)n1 | 1 | ? | 97* | -97 | -22 | 9
CCN1CCCC1CN(Cc1cc2ccc(C)cc2[nH]c1=O)C(=S)Nc1ccc(F)cc1 (stereo not given) | 1 | -2 | 8 | -5 | -2 | 94*
CCCCCOc1ccc(Br)cc1/C(C)=N/NC1=NCCN1 | 36 | -28 | 70* | -69 | -7 | 4
COc1cc(OC)c(C(=O)/C=C/c2ccc(OCc3ccccc3)c(OC)c2)c(OC)c1 | -2 | -1 | 4 | / | 4 | 31
COCCCNC(=O)C[C@H]1C[C@@]2(C(=O)OC)C(=C[C@H](C(C)(C)C)O[C@@H]2C)N(CCC2=CCCCC2)C1=O | / | -7 | / | / | / | /
CCOC(=O)c1ccc(NC(=O)c2ccccc2[N+](=O)[O-])cc1 | 0 | 9 | -52 | 54 | 1 | 1
COc1ccc(NC(=O)CSc2nc(SC)ns2)cc1 | -3 | ? | -104 | 108* | -3 | 3
COc1ccc(-c2ccc3c(n2)CCCN3S(=O)(=O)c2ccccc2C)cc1 | / | 0 | / | / | / | /
CCn1c(CNc2ccc(Cl)cc2)nnc1SCc1ccc(C)cc1 | 2 | -1 | 10 | -11 | -1 | 81*
N#CCCn1cc(C(=O)CN2C(=O)NC3(CCc4ccccc43)C2=O)c2ccccc21 (stereo not given) | -1 | 2 | / | / | 3 | /
COc1cc(O)c2c(=O)c(-c3ccc(O[C@@H]4O[C@H](CO)[C@@H](O)[C@H](O)[C@H]4O)cc3)coc2c1 | 4 | 36* | -64 | 73 | -7 | 23
COc1ccc(C(=O)c2c[nH]c3ccccc23)cc1 | -3 | -2 | -92 | 86* | -4 | 12
Cc1cc(C)cc(CC(=O)N2CCC2(C)C(=O)NS(=O)(=O)Cc2ccccc2)c1 (stereo not given) | -1 | -1 | / | / | 2 | /
COc1ccc(CCC(=O)NCCOc2ccc(C)cc2)cc1 | -5 | 0 | 7 | -9 | 3 | 18

Screening results (PubChem BioAssay)
